Laboratory results: PubChem BioAssay (NCI)
About 83,000 compounds went through this panel and 20% of them were active in at least one assay; those are over-represented in the sample as a whole.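 Compound tested at a single concentration for 48 hours in 96-well plates; a percent growth value below 10 was scored as active.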 Values without a mark were called inactive. Active and inactive are the calls of the source.

How the values were obtained:
Experiment in all cases: NCI-60 one-dose screen, 48 h (100 = growth as untreated, 0 = no growth, -100 = all killed)
T-47D breast = settings: 10 µM
BT-549 breast = settings: 10 µM unless noted
MDA-MB-435 melanoma = settings: 10 µM unless noted
SW-620 colon = settings: 10 µM unless noted
MCF7 breast = settings: 10 µM unless noted
HCT-116 colon = settings: 10 µM unless noted
HCC-2998 colon = settings: 10 µM unless noted
KM12 colon = settings: 10 µM unless noted

| SMILES | growth (T-47D breast) | growth (BT-549 breast) | growth (MDA-MB-435 melanoma) | growth (SW-620 colon) | growth (MCF7 breast) | growth (HCT-116 colon) | growth (HCC-2998 colon) | growth (KM12 colon) |
| --- | --- | --- | --- | --- | --- | --- | --- | --- |
| CCOc1ccc(-c2cnnn2-c2nonc2-n2cccc2)cc1 | 49% | 41.1% | -31.2% (active) | 21.7% | 21.9% | 6.67% (active) | 0.666% (active) | 8.62% (active) |
| Cc1ccc(C(=O)O[C@H](C(=O)O)[C@H](OC(=O)c2ccc(C)cc2)C(=O)O)cc1 | 93.6% | – | – | – | – | – | – | – |
| O=C(Nc1ccc(F)cc1)c1ccc(C(=O)Nc2ccc(F)cc2)cc1 | 99.1% | 112% | 101% | 109% | 95.9% | 96.2% | 111% | 108% |
| Cc1cc(Cl)c2c(Cl)ccc(Cl)c2n1 | 103% | 100% | 102% | 114% | 99.3% | 100% | 116% | 108% |
| COC1(OC)C2(Cl)C=C(c3ccccc3)C1(Cl)C(Cl)=C2Cl (stereo not given) | 95.6% | 88.2% | 95.7% | 115% | 99.2% | 79.3% | 99.8% | 109% |
| CN1CCc2cccc3c2C1Cc1ccc(O)c(O)c1-3 (stereo not given) | 89.3% | 81.6% | 98.6% | 34.8% | 81.6% | 77% | 86.5% | 96.4% |
| O=c1oc2ccccc2cc1-c1csc(N/N=C/c2cc3ccccc3nc2Cl)n1 | 90.8% | 105% | 95.7% | 106% | 90.7% | 105% | 102% | 100% |
| C=CCCCCCCCCC(=O)[O-].C=CCCCCCCCCC(=O)[O-].[Zn+2] | 112% | – | – | – | – | – | – | – |
| COC(=O)c1c2c(c(C)[n+]([O-])c1C)C(=O)C=C(NCc1ccc(F)cc1)C2=O | -41.1% (active) | -91.3% (active) | -93.1% (active) | -9.71% (active) | -60.6% (active) | 0.358% (active) | -40.2% (active) | 1.23% (active) |
| N#Cc1ccc(C(F)(F)F)nc1N1CCC(C(=O)Nc2ccc(Cl)cc2)CC1 | 64.7% | 70.8% | 67.5% | 75.4% | 60% | 41.3% | 68.7% | 91% |
| CN([N-]C(=O)CC(=O)[N-]N(C)C(=S)c1ccccc1)C(=S)c1ccccc1.[Cu+2] | -52.7% (active) | -73% (active) | -83.9% (active) | -67.4% (active) | -48.3% (active) | -12.4% (active) | -94.2% (active) | -74.8% (active) |
| CCCCc1ccc(C(O)(CCN2CC3CCC(CC3)C2)c2ccccc2)cc1 (stereo not given) | 73.8% | 90.2% | 98.2% | 95.7% | 95.7% | 77% | 90.1% | 93.2% |
| CCCCCCCCCCCCSC1=CC(=O)C=CC1=O | 30.6% | 16.5% | 102% | 109% | 68.9% | 78.3% | 94.3% | 48.9% |
| CC1=CN2C(=NC3=C(CCCC/C3=C\c3ccccc3)C2c2ccccc2)S1 (stereo not given) | 91% | 108% | 99.6% | 103% | 94.6% | 97.6% | 103% | 100% |
| O=C(CCCCCCC(=O)Nc1ccc2c(c1)/C(=C/c1ccc[nH]1)C(=O)N2)NO | -0.107% (active) | 29.7% | -1.97% (active) | -27% (active) | 17.2% | -36.8% (active) | 3.74% (active) | -14.4% (active) |
| COC(=O)c1c2c(c(C)[n+]([O-])c1C)C(=O)C=C(NCc1cccc(OC)c1)C2=O | -43.9% (active) | -95% (active) | -94.7% (active) | -41.2% (active) | -65.4% (active) | -60.1% (active) | -64.7% (active) | -21.1% (active) |
| COC(=O)/C=C1/CCC2C3CCC4=CC(=O)C(Br)CC4(C)C3C(=O)CC12C (stereo not given) | 54.8% | 95.9% | 76.3% | 69.2% | 42.3% | 47.9% | 62.1% | 81.1% |

| SMILES | growth (T-47D breast) | growth (BT-549 breast) | growth (MDA-MB-435 melanoma) | growth (SW-620 colon) | growth (MCF7 breast) | growth (HCT-116 colon) | growth (HCC-2998 colon) | growth (KM12 colon) |
| --- | --- | --- | --- | --- | --- | --- | --- | --- |
| Oc1ccc(Cl)cc1CNc1nc2ccccc2[nH]1 | 96% | 58.4% | -67.3% (active) | -48.6% (active) | 18% | 12.3% | 59.3% | 13.2% |
| O=C(c1ccc2ncc(-c3nc(NC4CC4)ncc3F)n2c1)N1CCOCC1 | 32.2% | 52.4% | 32% | 10.2% | 5.99% (active) | 0.221% (active) | 71.3% | 2.99% (active) |
| Clc1ccc2c(c1)C[C@H]1C[C@@H](c3cccs3)N2O1 | 97.1% | 105% | 95.9% | 99.1% | 105% | 105% | 99.8% | 104% |
| COc1cc(C2=NN(c3ccc(S(N)(=O)=O)cc3)C(c3ccc(Cl)cc3)C2)cc(OC)c1OC (stereo not given) | 20.4% | 57.9% | 29.2% | 44.3% | 25.2% | 23.2% | 45.9% | 37.6% |
| O=C1NC(=O)C2(CCCC2C(=O)O)N1 (stereo not given) | 106% | 102% | 105% | 108% | 96.2% | 98.4% | 100% | 113% |
| ONc1nc(NO)c2[nH]cnc2n1 | 53.5% | 77.4% | 75.7% | 55% | 90.2% | 46.8% | 121% | 110% |
| Brc1ccc(SCN(CSc2ccc(Br)cc2)Cc2ccccc2)cc1 | 84.7% | -15.2% (active) | 75.8% | 102% | 66.2% | 57.8% | 113% | 43.2% |
| O=C(NCc1ccc(F)cc1)C1CN(c2ccc(Cl)cc2)N(c2ccc(Cl)cc2)C1=O (stereo not given) | 49.9% | 61.2% | -21.8% (active) | 36.7% | 29.6% | 48.8% | 84.6% | 33.2% |
| CC(C)(C)CC(C)(C)N(CSc1ccc(Cl)cc1)CSc1ccc(Cl)cc1 | 63.2% | -52.4% (active) | 46.3% | 35.9% | 31.4% | 25.5% | 65.3% | 33.5% |
| COc1ccc(-n2ncc3c4nc(OC)c(S(=O)(=O)c5ccccc5)cc4ccc32)cc1 | 57% | 53.1% | 83.3% | 90% | 87.9% | 59.7% | 96.7% | 90.2% |
| COc1ccc(-n2ncc3c2ccc2cc(S(=O)(=O)c4ccccc4)c(=O)n(C)c23)cc1 | 90.6% | 67.8% | 90.3% | 97.5% | 91% | 78.3% | 102% | 88.8% |
| Nc1c(Br)cc(Br)cc1-c1n[nH]c(=O)[nH]c1=O | 103% | 101% | 99.2% | 96.9% | 99.8% | 107% | 111% | 99.8% |
| CCCC1=NNC(=O)C1 | 101% | 99.2% | 98.5% | 99.8% | 96.3% | 98.5% | 119% | 117% |
| O=C1c2ccccc2C(=O)c2c(Nc3ccc(CCO)cc3)ccc(O)c21 | 33.2% | 53.3% | 88.4% | 65.8% | 33.7% | 68.6% | 66.8% | 76.2% |
| CCOC(=O)c1cn2c3c(cc(F)cc3c1=O)C(CC)c1ccccc1C2 (stereo not given) | 93.1% | 96.7% | 93.9% | 107% | 90.3% | 102% | 93.7% | 102% |
| Nc1cc(Br)c(-c2nnc(CCC(=O)c3nc4ccccc4[nH]3)o2)c(Br)c1 | 72.6% | 40.6% | 5.71% (active) | 72.1% | 18.9% | 53.3% | 78% | 69% |
